Source: PubChem
HPGD inh: qHTS Assay for Inhibitors of HPGD (15-Hydroxyprostaglandin Dehydrogenase) | 15-hydroxyprostaglandin dehydrogenase [NAD(+)] (Homo sapiens), P15428 | purified HPGD, NADH fluorescence kinetic, PGE2 substrate | Potency, µM, usual class: inhibitors | actives 4.3% (n = 150,000) | AID 894, 2007
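20 nM HPGD preincubated 15 min at room temperature with compound in 50 mM Tris-HCl pH 8, 0.01% Tween 20. Started with 1 mM NAD+ and 30 uM prostaglandin E2; NADH fluorescence (360/450 nm) read 5 times over 30-s intervals, last minus first.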
Lamin A splicing: qHTS Assay for Modulators of Lamin A Splicing; AID 1487, 2009; Potency, µM (titrated, usually from 46.1 µM), most hits filed as inhibitors; HeLa LMNA splicing GFP/RFP minigene ratio, 48 h; actives 0.01% (n = 200,000); active = well fitted inhibition curve with a large enough effect in the signal ratio, with a control signal flat, not every such curve was filed as active; inconclusive = small, poorly fitted or top-dose-only effect, or effect the other way, or a change in a side signal; the % refers to the signal ratio
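S3 HeLa cells stably expressing lamin A-EGFP splicing minigene plus DsRed2, 600 cells/well, 48 h compound exposure at 37C. Laser-scanning cytometry; analysed as GFP (500-530 nm)/RFP (575-640 nm) total intensity ratio; 0.5% DMSO vehicle.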
PNC inhibitor: High Content Assay for Compounds that inhibit the Assembly of the Perinucleolar Compartment; activity change (PNC), negative = inhibition, % at 10 µM; PC3M PTB-GFP, PNC prevalence imaging, 16 h; hits give low values; actives 3.1% (n = 140,000); AID 2417, 2010;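 active = readout at or below -70, meaning at least 70% loss of cells showing the perinucleolar compartment, a nuclear body marking cancer cells; inconclusive = readout between -30 and a set limit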
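Compounds are pinned in duplicate onto adhered PC3M cells stably expressing GFP-tagged PTB and incubated 16 h at 37 C. Cells are then fixed, nuclei stained with Hoechst, and PNC-positive cells counted.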
ALDH1A1 block: qHTS Assay for Inhibitors of Aldehyde Dehydrogenase 1 (ALDH1A1). Potency, µM (series often up to 75.3 µM), hits mostly inhibitors. Aldehyde dehydrogenase 1A1 (Homo sapiens), P00352. actives 7.3% (n = 220,000). Purified ALDH1A1, NADH fluorescence, propionaldehyde substrate
Target sequence (P00352 whole entry, looked up): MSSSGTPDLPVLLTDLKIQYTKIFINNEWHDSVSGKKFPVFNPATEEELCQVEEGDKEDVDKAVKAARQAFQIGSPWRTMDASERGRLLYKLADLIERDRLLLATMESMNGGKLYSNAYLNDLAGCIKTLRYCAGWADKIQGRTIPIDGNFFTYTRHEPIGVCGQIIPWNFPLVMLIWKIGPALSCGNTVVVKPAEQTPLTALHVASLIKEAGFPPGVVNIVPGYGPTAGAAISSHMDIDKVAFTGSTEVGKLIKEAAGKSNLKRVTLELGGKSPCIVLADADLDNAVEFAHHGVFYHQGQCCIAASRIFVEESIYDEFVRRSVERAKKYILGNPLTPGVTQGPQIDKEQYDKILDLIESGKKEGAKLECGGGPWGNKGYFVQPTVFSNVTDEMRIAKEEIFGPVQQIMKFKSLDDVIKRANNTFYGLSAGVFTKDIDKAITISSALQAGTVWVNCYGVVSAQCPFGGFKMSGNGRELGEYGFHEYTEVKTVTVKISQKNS
Luc counter: Counterscreen for Luciferase (Kinase-Glo TM) Inhibition; Potency, µM (titrated, usually from 38.3 µM), hits mostly inhibitors; actives 0.28% (n = 200,000); AID 1379, 2008; Kinase-Glo luciferase, ATP luminescence, 8 min; Luciferin 4-monooxygenase (Photuris pensylvanica), Q27757; active = well fitted inhibition curve with a large enough effect; inconclusive = small, poorly fitted or top-dose-only effect; also: nearly all actives have a fitted effect of over 60% in size
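Kinase-Glo luciferase light output from ATP and luciferin was measured with 10 uM ATP, within the enzyme's linear range. Buffer: 50 mM imidazole pH 7.2, 50 mM KCl, 7 mM MgCl2, 0.01% Tween 20, 0.05% BSA; luminescence read after 8 min at ambient temperature.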
Hits are given with their value; - = inactive; ? = inconclusive; . = not tested or not shown; [ ] = dose if it differs, or a comment. A selection: hits, their analogues and other compounds. The true share with any hit is near 10%. Unless noted, calls follow the shape of the dose curve; as a rule, active = well fitted inhibition curve with a large enough effect (not every such curve was filed as active); inconclusive = small, poorly fitted or top-dose-only effect, or another doubt; inactive = no such curve, though single readings can be large or run the other way.

SMILES | HPGD inh | Lamin A splicing | PNC inhibitor | ALDH1A1 block | Luc counter
O=C(Nc1ccc(C(=O)N2CCCC2)cc1)c1ccccc1F | 3.2µM | - | - | - | ?
O=C(c1ccccc1F)N1CCN(c2ccc([N+](=O)[O-])c(NCc3cccnc3)c2)CC1 | . | . | . | 7.9µM | .
NN/C(=C\[N+](=O)[O-])Nc1ccc(Cl)cc1 | . | ? | . | 28µM | -
O=C(/C=C/c1c(Cl)cccc1Cl)NCCc1ccccc1 | - | - | - | - | -
Cc1nc(SCC(=O)N2CCN(c3ccccc3)CC2)c2oc3ccccc3c2n1 | ? | ? | - | 40µM | -
O=C1c2ccccc2-c2cc([N+](=O)[O-])c([N+](=O)[O-])cc21 | - | . | . | ? | -[7.66 µM]
CN(C)S(=O)(=O)c1cccc(NC(=O)COC(=O)c2cc(=O)c3ccccc3o2)c1 | . | ? | . | - | .
CN1CCN(c2ccc(S(=O)(=O)N3CCCCC3)cn2)CC1 | - | - | -83 | - | -
CCOc1cccc(C(=O)NC(=S)Nc2ccc(N3CCCC3)cc2)c1 | - | - | ? | 7.08µM | -
COc1ccc(CCNC(=O)CN2CCC(C)CC2)cc1OC | - | - | - | 11µM | -
O=C(CN(c1ccccc1F)S(=O)(=O)c1ccccc1)N1CCCCCC1 | - | - | - | 28.2µM | -
COc1ccc(NC(=S)N(CCc2c(C)[nH]c3ccccc23)Cc2cccnc2)cc1 | - | ? | - | - | -
O=C(O)c1cnc(-c2ccccc2)nc1Sc1ccc(Cl)cc1 | - | - | - | - | -
O=C(c1cccc(F)c1)N1CCC[C@@]2(CCN(C(c3ccccc3)c3ccccc3)C2)C1 | - | . | . | 8.91µM | -
CC(C)NC(=O)c1cc2c(s1)CCCC2 | 22µM | - | - | ? | -
Clc1ccccc1Cn1nnc2c(Nc3ccccc3)ncnc21 | - | ? | - | 25µM | -
O=C(CSc1nc2c([nH]c3ccccc32)c(=O)n1-c1ccc(F)cc1)NCC1CCCO1 (stereo not drawn) | . | - | . | . | .
O=C(COc1cccc(Cl)c1)N/N=C\c1cc2ccccc2nc1Cl | ? | - | - | ? | -
CC(C)Cc1nc2oc3c(N4CCN(CCO)CC4)ncnc3c2c2c1CCCC2 | - | - | ? | 7.94µM | -
CCn1c(SCC(=O)N2c3ccccc3Sc3ccccc32)nc2c1c(=O)n(C)c(=O)n2C | - | - | - | 11µM | -
COc1cccc(CNC(=O)CCCn2c(=O)c3cccn3c3ccc(F)cc32)c1OC | . | - | . | . | .
CCC1(C)CC2(CCCN(CCC(=O)c3ccccc3)C2)CCO1 (stereo not drawn) | . | -[9.22 µM] | . | 0.71µM | -
CCN(CC)c1cc2c(cc1F)c(=O)c(S(=O)(=O)c1ccc(OC)cc1)cn2CC | . | - | . | . | .
O=C(Nc1cccc(Br)c1)c1cc(S(=O)(=O)N2CCCCC2)c[nH]1 | . | - | . | . | .
CS(=O)(=O)Nc1ccc(Cc2ccc(NS(C)(=O)=O)cc2)cc1 | ? | ? | - | ? | -
SMILES | HPGD inh | Lamin A splicing | PNC inhibitor | ALDH1A1 block | Luc counter
COCCCNC(=S)NNC(=S)Nc1ccccc1 | . | . | . | 18µM | .
Cn1c(=O)oc2cc(S(=O)(=O)N3CCCC(C(=O)NCc4cccs4)C3)ccc21 (stereo not drawn) | - | - | ? | - | -
ClC/C=C/CCl | - | . | . | - | .
O=C(CN1CCN(C(=O)c2ccco2)CC1)Nc1ccc2c(c1)OCCO2 | - | - | - | 13µM | -
CC(C)(C)c1ccc(-c2nc(NCc3cccnc3)c3ccccc3n2)cc1 | - | ? | - | - | -
CCCN1C(=O)c2cc(C(=O)Nc3ccc(OC)cc3OC)ccc2C1Nc1ccc(OC)cc1OC (stereo not drawn) | . | . | . | 25µM | .
CC(=O)N[C@@H](Cc1c[nH]c2ccccc12)C(=O)OCC(=O)Nc1ccc(Cl)c(S(=O)(=O)N(C)C)c1 | . | - | . | ? | -
Cc1nc2sc(C(=O)Nc3ccccc3)c(N)c2c(C)c1[N+](=O)[O-] | . | - | . | - | -
Cc1ccc(C)c(NC(=O)CCC(=O)NNC(=S)Nc2ccccc2)c1 | . | - | . | - | -
O=C1CS/C(=C/C(=O)c2ccccc2)N1 | 20µM | - | ? | - | -
Cc1ccc(CNC(=O)CCS(=O)(=O)c2cccc3nonc23)cc1 | - | - | - | 40µM | -
Cc1ccc(S(=O)(=O)/N=C2/NC(=O)/C(=C/c3ccncc3)S2)cc1 | 14µM | - | - | ? | -
CCOC(=O)c1c(-c2cccc([N+](=O)[O-])c2)csc1NC(=O)CCCOc1ccccc1 | . | - | - | ? | .
O=C(NCCCO)/C(=C\c1cn(-c2ccccc2)nc1-c1cccnc1)NC(=O)c1ccccc1 | - | - | - | 1.8µM | -
CCOC(=O)c1c2c(n3ccccc13)C(=O)c1ccccc1C2=O | - | . | . | ? | -[7.66 µM]
O=C(CS(=O)(=O)c1cn(Cc2ccc(F)cc2)c2ccccc12)N1CCCCC1 | - | ? | -100 | ? | -
CCCCCNC1=CC(=O)CC(c2ccccc2)C1 (stereo not drawn) | - | - | -83.5 | ? | -
O=[N+]([O-])c1ccc(N2CCN(S(=O)(=O)c3ccccc3)CC2)cc1NCC1CCCO1 (stereo not drawn) | - | - | ? | - | -
Cc1ccccc1OCCC(=O)OCC(=O)Nc1cc(S(=O)(=O)N2CCOCC2)ccc1Cl | . | - | . | 2.5µM | -
C/C(=N\NC(=O)COc1ccc(C)cc1[N+](=O)[O-])c1cccs1 | . | ? | . | 14.1µM | -
O=C(C[n+]1cn(C(F)F)c2ccccc21)c1ccc(OC(F)F)cc1 | . | ? | . | 9.46µM | -
COC(=O)N1[C@H]2CC[C@@]3(C)CC(=O)C[C@]1(C)C3c1ccccc12 | - | . | . | - | -
NC(=O)C1CCN(C(=S)NCc2ccc3c(c2)OCO3)CC1 | . | - | . | - | -
Cc1cc(C)nc(N2CCN(C(=O)c3ccc(S(=O)(=O)N4CCCCCC4)cc3)CC2)n1 | . | ? | . | 18µM | -
C=CCNC(=S)N/N=C/c1ccc(-c2cc(Cl)ccc2Cl)o1 | ? | ? | - | ? | -
